This is part of a sample that, as a whole, favours compounds with a hit. Of some 83,000 tested, about 20% had one in any assay.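 Results are percent growth after 48 hours of single-concentration exposure. 100 means growth as in untreated cells, lower positive values show inhibition; negative values down to -100 show cell death.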 Unmarked numbers belong to inactive results. Activity calls are given as the source filed them. How the source made its calls: active means growth percent below 10; inactive means the rest.

The values below come from PubChem BioAssay (NCI).

Experiment in all cases: NCI-60 one-dose screen, 48 h (100 = growth as untreated, 0 = no growth, -100 = all killed)
One experiment has as its system SR leukemia. To be noted: 10 µM unless noted.
The next experiment relates to RPMI-8226 leukemia. To be noted: 10 µM unless noted.
In a further experiment the test system is OVCAR-8 ovarian. Conditions: 10 µM unless noted.
The subject of a further experiment is OVCAR-5 ovarian. Conditions: 10 µM unless noted.
A further experiment deals with OVCAR-4 ovarian. Conditions: 10 µM unless noted.
The next experiment relates to SK-OV-3 ovarian. To be noted: 10 µM unless noted.
The subject of the next experiment is IGROV1 ovarian. To be noted: 10 µM unless noted.
A further experiment relates to OVCAR-3 ovarian. To be noted: 10 µM unless noted.
In the next experiment the test system is HS 578T breast. To be noted: 10 µM.
Another experiment deals with NCI/ADR-RES ovarian. Conditions: 10 µM unless noted.
A further experiment deals with T-47D breast. Conditions: 10 µM unless noted.
A further experiment concerns BT-549 breast. Conditions: 10 µM unless noted.
The test system of another experiment is MDA-MB-435 melanoma. Conditions: 10 µM unless noted.
For another experiment, the system named is HCT-116 colon. To be noted: 10 µM unless noted.
The test system of another experiment is HCC-2998 colon. Conditions: 10 µM.
A further experiment relates to KM12 colon. Conditions: 10 µM unless noted.
The subject of the next experiment is MCF7 breast. Conditions: 10 µM unless noted.
For a further experiment, the system named is SW-620 colon. To be noted: 10 µM unless noted.

With `COc1cnc2c(c1)C(=O)c1c-2n(CCCN2CCOCC2)c(=O)c2cc(Cl)ccc12`, the growth is 7.63% (active) in the experiment with SR leukemia; 9.78% (active) in the experiment with RPMI-8226 leukemia; 32.8% in the experiment with OVCAR-8 ovarian; 69.1% with OVCAR-5 ovarian; 41.6% in the experiment with OVCAR-4 ovarian; 10.7% in the experiment on SK-OV-3 ovarian. Further, the growth in the experiment on IGROV1 ovarian is 43.2%; in the experiment on OVCAR-3 ovarian, 25.8%; in the experiment on HS 578T breast it was 79.2%; in the experiment with NCI/ADR-RES ovarian, 19.2%; in the experiment on T-47D breast, 10%; in the experiment on BT-549 breast it was 43.6%. Further, the growth in the experiment with MDA-MB-435 melanoma was 47.5%; in the experiment on HCT-116 colon, 8.51% (active); with HCC-2998 colon it was 53.6%; in the experiment on KM12 colon it was 32.7%.

Consider `CCc1nc2cc(/C=C/C(=O)NO)c(F)cc2c(=O)n1CCc1ccccc1`, for which the growth with SR leukemia is 8.11% (active); with RPMI-8226 leukemia, 12%; in the experiment with OVCAR-8 ovarian it was 6.53% (active); with OVCAR-5 ovarian, 25.4%; with OVCAR-4 ovarian, 11%; in the experiment on SK-OV-3 ovarian it was -4.18% (active). For the same molecule, the growth was 26.1% in the experiment on IGROV1 ovarian; 5.14% (active) in the experiment with OVCAR-3 ovarian; 54% with HS 578T breast; -11.3% (active) in the experiment on NCI/ADR-RES ovarian; -0.665% (active) with T-47D breast; 15.7% in the experiment on BT-549 breast. Also, the growth in the experiment with MDA-MB-435 melanoma was 18.2%; in the experiment with MCF7 breast, 12.3%; in the experiment with HCT-116 colon, 5.15% (active); with HCC-2998 colon it was 37.3%; with KM12 colon it was 15.5%.

For the molecule `Ic1ccccc1-c1ccccc1`, the growth was 102% with SR leukemia; 103% in the experiment on RPMI-8226 leukemia; 110% in the experiment on OVCAR-8 ovarian; 114% in the experiment on OVCAR-5 ovarian; 109% with OVCAR-4 ovarian; 111% with SK-OV-3 ovarian. For the same molecule, the growth in the experiment with IGROV1 ovarian was 117%; in the experiment on OVCAR-3 ovarian, 111%; with HS 578T breast it was 102%; with NCI/ADR-RES ovarian it was 110%; in the experiment on T-47D breast, 107%; in the experiment with MDA-MB-435 melanoma, 121%. Moreover, the growth in the experiment with SW-620 colon was 102%; with MCF7 breast it was 103%; in the experiment with HCT-116 colon it was 111%; in the experiment on HCC-2998 colon, 114%; in the experiment with KM12 colon it was 109%.

With `c1ccc2c(c1)CCN(NCCN1CCCC1)C2`, the growth in the experiment with SR leukemia is 103%; with RPMI-8226 leukemia it was 95.5%; in the experiment with OVCAR-8 ovarian, 101%; in the experiment with OVCAR-5 ovarian, 94.7%; in the experiment on OVCAR-4 ovarian it was 106%; in the experiment on SK-OV-3 ovarian it was 84.6%. The growth with IGROV1 ovarian is 96.3%; in the experiment with OVCAR-3 ovarian, 99.9%; with HS 578T breast, 85.6%; in the experiment on NCI/ADR-RES ovarian, 96.1%; with T-47D breast, 91.4%; with BT-549 breast, 99.8%. Further, the growth in the experiment with SW-620 colon was 94.8%; in the experiment with MCF7 breast, 96.5%; in the experiment with HCT-116 colon, 85.6%; in the experiment with HCC-2998 colon, 95%; with KM12 colon it was 100%.

Regarding `O=C(Cn1c(=O)ccn(CCCCCCCCOc2ccc(Br)cc2)c1=O)Nc1ccc(Oc2ccc(Cl)cc2)cc1`, the growth was 28.7% in the experiment with SR leukemia; 34.2% with RPMI-8226 leukemia; 63.9% in the experiment with OVCAR-8 ovarian; 108% in the experiment with OVCAR-5 ovarian; 53.4% in the experiment on OVCAR-4 ovarian; 65.3% with SK-OV-3 ovarian. Moreover, the growth with IGROV1 ovarian was 77.2%; in the experiment with OVCAR-3 ovarian, 83.7%; in the experiment on HS 578T breast, 81.8%; in the experiment on NCI/ADR-RES ovarian, 42.7%; with T-47D breast, 37.8%; in the experiment on BT-549 breast, 54.1%. The growth is 65.6% in the experiment with MDA-MB-435 melanoma; 41.3% in the experiment with MCF7 breast; 46.5% with HCT-116 colon; 75.5% in the experiment on HCC-2998 colon; 61.7% in the experiment with KM12 colon.

Take `O=C1CC(c2ccc(Cl)cc2)c2ncn(-c3cccc(Cl)c3)c2N1` (stereo unspecified): the growth with SR leukemia was 27.3%; in the experiment with RPMI-8226 leukemia it was 58%; with OVCAR-8 ovarian it was 56.5%; in the experiment with OVCAR-5 ovarian it was 96%; in the experiment with OVCAR-4 ovarian it was 87.2%; with SK-OV-3 ovarian, 47.8%. Also, the growth is 59.8% with IGROV1 ovarian; 13.3% in the experiment on OVCAR-3 ovarian; 52.8% with HS 578T breast; 26.5% in the experiment on NCI/ADR-RES ovarian; 68.7% in the experiment on T-47D breast; -16.8% (active) with MDA-MB-435 melanoma. The growth is 26% with SW-620 colon; 61.2% in the experiment with MCF7 breast; 19.1% in the experiment on HCT-116 colon; 77.4% in the experiment with HCC-2998 colon; 54.1% in the experiment with KM12 colon.

In the case of `C=C1C(=O)O[C@H]2[C@H]1CC/C(CNC(=O)c1cc3cc(OC)ccc3[nH]1)=C\CC[C@@]1(C)O[C@@H]21`, the growth was -0.374% (active) in the experiment with SR leukemia; -38.4% (active) in the experiment with RPMI-8226 leukemia; -16.4% (active) in the experiment with OVCAR-8 ovarian; -20.4% (active) in the experiment on OVCAR-5 ovarian; -3.23% (active) with OVCAR-4 ovarian; 59.3% with SK-OV-3 ovarian. Moreover, the growth with IGROV1 ovarian is -19.8% (active); in the experiment on OVCAR-3 ovarian, -90.7% (active); in the experiment with HS 578T breast it was -1.38% (active); in the experiment with NCI/ADR-RES ovarian it was 54.3%; with T-47D breast it was -46.3% (active); with MDA-MB-435 melanoma, -48.1% (active). Also, the growth in the experiment with SW-620 colon is -72.3% (active); with MCF7 breast, -29.6% (active); in the experiment with HCT-116 colon it was -81.3% (active); with HCC-2998 colon it was -90.3% (active).

In the case of `C=CCCCC(=O)CCC(=O)OCC1O[C@@H](O[C@@H]2C(O)[C@@H](OC(C)=O)C(C)O[C@H]2O[C@H](CC=C)CCCCC)C(O)[C@@H](OC(=O)/C(C)=C/C)[C@@H]1OC(=O)/C=C/c1ccccc1` (stereo partly specified), the growth was -12.4% (active) in the experiment with SR leukemia; -1.27% (active) in the experiment on RPMI-8226 leukemia; 42.1% with OVCAR-8 ovarian; 53.5% with OVCAR-5 ovarian; 42.4% in the experiment with OVCAR-4 ovarian; 40.6% in the experiment on SK-OV-3 ovarian. The growth in the experiment on IGROV1 ovarian is 35.1%; in the experiment on OVCAR-3 ovarian, 26%; in the experiment with HS 578T breast it was 35.9%; in the experiment with NCI/ADR-RES ovarian, 49.2%; in the experiment on T-47D breast, -5.16% (active); in the experiment on BT-549 breast it was 16.7%. The growth is 9.15% (active) with MDA-MB-435 melanoma; 17.6% in the experiment on MCF7 breast; 13.7% in the experiment with HCT-116 colon; 44.1% with HCC-2998 colon; 22.3% in the experiment with KM12 colon.

In the case of `Cc1cc2c(-c3nc4ccccn4c3Nc3cccc4ccccc34)c(O)c(O)cc2c(O)c1-c1c(C)cc2c(-c3nc4ccccn4c3Nc3cccc4ccccc34)c(O)c(O)cc2c1O`, the growth is 27.5% with SR leukemia; 14.5% in the experiment with RPMI-8226 leukemia; 39.8% in the experiment with OVCAR-8 ovarian; 66.8% in the experiment on OVCAR-5 ovarian; 56% in the experiment on OVCAR-4 ovarian; 24.2% in the experiment on SK-OV-3 ovarian. Further, the growth is 47.8% with IGROV1 ovarian; 68.3% in the experiment with OVCAR-3 ovarian; 39.7% in the experiment with HS 578T breast; 81.6% in the experiment with NCI/ADR-RES ovarian; 15.5% in the experiment on T-47D breast; 27.9% with BT-549 breast. The growth is 21.6% in the experiment on MDA-MB-435 melanoma; 14.7% with MCF7 breast; -5.99% (active) in the experiment on HCT-116 colon; 41.8% with HCC-2998 colon; 20.1% in the experiment with KM12 colon.
